# High-throughput results deposited in PubChem BioAssay by several laboratories.
# In the library only some 4% were active in any assay of this set; here they are far more common.
# CCHFV vOTU inh = CCHFV vOTU protease inhibition; Pep-AMC fluorescence; inhibition, % at 11.5 µM; actives 0.55% (n = 370,000); further: 0% = vehicle wells with enzyme and 100% = no enzyme wells
# Mtb bLac sens = beta-lactam sensitization of Mtb H37Rv; AID 434955; M. tuberculosis H37Rv growth with meropenem, percent inhibition; actives 0.27% (n = 330,000); inhibition, % at 25 µM; call rule not given here;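 further: growth measured after seven days incubation then overnight dye step; 0% = bacteria only wells and 100% = bacteria with antibiotic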
# FBA Mtb inh = inhibits M. tuberculosis FBA enzyme | actives 2.3% (n = 360,000) | inhibition, % at 1 µM | P9WQA3 | purified M. tuberculosis FBA, fluorescence read-out; in the data active means inhibition above about 27%;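 further: 0% = vehicle and 100% = reference inhibitor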
# Target sequence (P9WQA3 whole entry, looked up): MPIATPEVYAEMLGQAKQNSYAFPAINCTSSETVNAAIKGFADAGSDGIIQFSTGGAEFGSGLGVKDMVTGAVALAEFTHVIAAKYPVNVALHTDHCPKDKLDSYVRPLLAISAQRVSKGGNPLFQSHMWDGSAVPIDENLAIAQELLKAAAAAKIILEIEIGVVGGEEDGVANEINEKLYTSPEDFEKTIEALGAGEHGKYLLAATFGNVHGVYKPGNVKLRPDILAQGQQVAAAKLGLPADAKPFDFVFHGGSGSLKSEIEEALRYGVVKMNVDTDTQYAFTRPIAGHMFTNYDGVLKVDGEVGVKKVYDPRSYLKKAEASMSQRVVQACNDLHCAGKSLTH
# MazEF act = MazEF (E. coli) toxin RNase activation. activation, % at 20 µM. AID 504720. P0AE70. actives 0.32% (n = 350,000). FAM/BHQ RNA-DNA oligo cleavage fluorescence, 5 h; in the data active means activation above about 50%
# Target sequence (P0AE70 whole entry, looked up): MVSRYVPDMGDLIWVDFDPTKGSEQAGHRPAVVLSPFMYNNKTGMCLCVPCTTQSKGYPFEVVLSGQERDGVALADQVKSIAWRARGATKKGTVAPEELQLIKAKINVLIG
# GDH-TPI inh = GDH-TPI coupled enzyme inhibition counter-screen; inhibition, % at 4.8 µM; GDH-TPI coupled enzyme counterscreen, NADH absorbance; actives 1.2% (n = 360,000);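 further: 0% = DMSO wells and 100% = wells lacking the enzyme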
# The depositor's hits bear a star; ? = inconclusive; / = no result given; + = active, no number. Unless noted, no stated cut-off is given here; in the data, active means inhibition above about 30%; inactive means the rest.
SMILES,CCHFV vOTU inh,Mtb bLac sens,FBA Mtb inh,MazEF act,GDH-TPI inh
O=C(O)C[C@H]1c2cc(C(F)(F)F)ccc2S(=O)(=O)N1C1CCCCC1,-3,-5,3,7,-1
CCC(Sc1nc2ncccc2[nH]1)C(=O)NC1CCC(C)CC1 (centres undefined),13,6,2,138*,-8
COc1ccc2c(CN3CCN(C(C)=O)CC3)cc(=O)oc2c1,8,/,3,/,/
COC(=O)c1ccc(-c2nc3ccccc3[nH]2)cc1,-248,-7,+,5,19
CO/N=C/NC(=O)NOCc1ccc(Cl)cc1Cl,2,-2,1,-6,-7
Cc1ccc(S(=O)(=O)n2ccc(-c3c(-c4ccc(F)cc4)noc3C)n2)cc1,-1,/,/,/,/
CCN(CC)c1ccc(/C=N/NC(=O)Nc2ccccc2)cc1,-5,10,15,-3,32*
c1ccc2nc3c(nc2c1)c1ccccc1n3CCN1CCOCC1,-8,?,-1,4,15
CC(C)=CCc1cc(-c2oc3cc(O)cc(O)c3c(=O)c2O)ccc1O,4,3,0,57*,6
CCN(CC)CCCNc1oc(-c2ccc(OC)c(OC)c2)nc1C#N,-28,-13,164*,7,17
O=C1/C(=N\S(=O)(=O)c2cccs2)C([n+]2cccc(Cc3ccccc3)c2)=C([O-])c2ccccc21,/,4,-3,271*,7
Cc1ccc(S(=O)(=O)NCC(=O)OCc2cc(=O)oc3cc(C)ccc23)cc1,5,-6,3,8,13
CNC(=O)c1cc2ccc(OC)cc2oc1=O,-222,-5,+,2,30
Cc1cccc(C(=O)Nc2nc3ncccn3c2-c2ccc(F)c(F)c2)c1,-8,/,/,/,/
Cc1ccc(S(=O)(=O)N2CCCC2C(=O)N2CCN(c3ccccc3)CC2)cc1C (centres undefined),-7,/,/,/,/
N=c1c(C(=O)NCc2ccc3c(c2)OCO3)cc2c(=O)n3ccccc3nc2n1CC1CCCO1 (centres undefined),-5,-3,16,11,4
CCOc1ccc(-n2c(SCC(=O)c3ccccc3Cl)nnc2-c2ccncc2)cc1,11,/,/,/,/
Cc1ccc2[nH]c(C)c(/C=N/Nc3nc4ccccc4s3)c2c1,9,14,1,7,38*
O=C1N/C(=N\N=C\c2cccs2)SC1Cc1ccc(Cl)cc1 (centres undefined),8,11,-2,-10,9
CC(=O)N1CCC(=NNS(=O)(=O)c2cccc([N+](=O)[O-])c2)CC1,8,/,4,53*,-4
c1cnn(-c2cncc(-n3cccn3)n2)c1,-9,-7,16,5,32*
COc1ccc2c(c1)[C@@]1(NCCc3c1[nH]c1ccc(OC)cc31)C(=O)N2C,5,/,/,/,/
Nc1ccc2c(c1)oc1ccccc12,-12,100,57*,2,13
Cc1ccc(-c2nnc(CSc3nc4cc5c(cc4cc3C)OCO5)o2)cc1,-11,11,0,437*,4
O=C(Nc1ccc(C(F)(F)F)cc1)C1CCN(c2cnccn2)CC1,4,69,1,4,9
SMILES,CCHFV vOTU inh,Mtb bLac sens,FBA Mtb inh,MazEF act,GDH-TPI inh
CC(=O)Nc1nc2ncccn2c1-c1ccc(C)cc1,-65,/,/,/,/
COC(=O)C1=C(C)N(Cc2ccc(C(F)(F)F)cc2)C(=NCc2ccccc2)NC1c1ccccc1 (centres undefined),24,/,/,/,/
O=C(c1cc2cc3ccc(Cl)cc3nc2o1)N1CCC2(CC1)OCCO2,1,98,-3,-3,39*
COc1cc2c(cc1OC)n(CC(=O)NC1CCCCCC1)n1c(C)cc(=O)nc21,-66,0,113*,14,12
Cc1nc2ccccn2c1C(=O)NC1CCCCC1,-7,-4,4,-3,3
CS(=O)(=O)c1nc(-c2ccccc2)c(-c2ccccc2)[nH]1,-7,-1,18,0,-7
O=C(Nc1ccc(Br)cc1)OC1CC2CC1[C@H]1CCCCN1C2 (some centres undefined),-8,/,/,/,/
O=C(CN1C(=O)S/C(=C\c2cccs2)C1=O)Nc1ccc(O)cc1C(=O)O,28,-1,11,-29,44*
O=C(COC(=O)c1cccs1)Nc1cccc(S(=O)(=O)NC2=NCCCCC2)c1,0,1,9,7,1
O=C1OCCN1C(=O)[C@H]1[C@H](c2ccccc2)C(c2ccccc2)=NN1c1ccccc1,0,/,10,-10,4
Cn1c(=O)c2c(C(=O)O)cc(-c3ccccc3)nc2n(Cc2ccccc2)c1=O,6,12,-2,-34,-5
COCCCNC(=O)c1c(N)n(-c2ccccc2)c2nc3ccccc3nc12,-247,73,+,3,13
COCCn1c(N)c(S(=O)(=O)c2cccs2)c2nc3ccccc3nc21,-152,3,+,-2,26
CN=C1SC(CC(=O)Nc2ccccc2F)C(=O)N1/N=C/c1ccc(O)c(OC)c1 (centres undefined),28,-4,3,1,52*
CC1(c2ccncc2)Nc2ccccc2-c2nc3ccccc3n21 (centres undefined),-226,2,158*,6,8
O=C(Nc1ccc2c(c1)C(=O)NC2=O)c1cccc(Cl)c1,6,-2,13,7,10
CCOC(=O)N1CCN(C(=O)C[C@H]2C[C@@]3(C(=O)OC)C(=C[C@H](C4CCCC4)O[C@@H]3C)N(Cc3cccc4ccccc34)C2=O)CC1,22,/,/,/,/
COC(=O)c1ccc2cc(OC)c(OC)cc2c1,-10,/,13,1,-2
CCN1CCN(C(=O)c2cc3c(s2)-c2c(C)cccc2OC3)CC1,/,-9,+,8,13
COc1ccc(/C=C2\SC(=O)N(CCC(=O)N3CCCCC3CCO)C2=O)cc1 (centres undefined),21,1,0,5,40*
Cc1ccc(S(=O)(=O)Oc2ccc(C3C4=C(CCCC4=O)OC4=C3C(=O)CCC4)cc2)cc1,16,0,4,4,13
COc1cccc(N(C)C(=O)[C@@H](C)[C@@H](O)c2ccc(C(C)=O)cc2)c1,2,/,/,/,/
O=C(CNCc1ccccc1Cl)Nc1cc(S(=O)(=O)N2CCOCC2)ccc1Cl,10,1,3,3,3
Cc1ccc(S(=O)(=O)N2CCN(Cc3nc4sc(C)c(C)c4c(=O)[nH]3)CC2)cc1,2,11,-1,88*,-11
COc1cccc(-c2cc(C(=O)N3CCc4ccccc4C3)[nH]n2)c1,-10,-10,4,93*,-10
CCn1c(NCCO)nc2c(c1=O)C(C)(CC)Cc1ccccc1-2 (centres undefined),-152,-4,159*,-2,19
